Measurements published in PubChem BioAssay (Tox21).
Inconclusive results are not listed. Unmarked numbers belong to inactive results. Calls of active or inactive are those of the source. Calls come from the whole dose curve; as a rule, active = well fitted cell-killing curve with a large enough effect in the repeat runs; inconclusive = weak or mixed curves, or effect the other way; inactive = no such curve, though single readings can be large or run the other way.

Assay: qHTS assay to identify small molecule agonists of the vitamin D receptor (VDR) signaling pathway - cell viability counter screen (AID 743224); note: nearly all actives have a fitted effect of over 50% in size
Details: VDR-bla HEK293T viability, CellTiter-Glo luminescence, 16 h; series mostly up to 62.6 µM
Description: U.S. Tox21 Program National Center for Advancing Translational Sciences [NCATS] NIH Chemical Genomics Center [NCGC] U.S. Environmental Protection Agency [EPA] National Institutes of Environmental Health Sciences [NIEHS] National Toxicology Program [NTP] U.S. Food and Drug Administration [FDA] Tox21 Assay Overview: The vitamin D receptor (VDR), a member of nuclear hormone receptor superfamily, plays a critical role in calcium homeostasis and bone metabolism. It is also involved in cell differentiation and growth, and thrombogenicity. […] The cytotoxicity of the Tox21 compound library against the VDR-bla cell line was tested in parallel by measuring the cell viability using CellTiter-Glo assay (Promega, Madison, WI) in the same wells.
Tox21 Assay Protocol Summary: VDR-bla cells were dispensed at 2,000 cells/6 uL/well into black wall/clear-bottom 1536-well plates using a Multidrop Combi (Thermo Fisher Scientific, Waltham, MA) dispenser. After the assay plates were incubated at a 37C and 5% CO2 for 4 h, 23 nL of compounds dissolved in DMSO, positive controls or DMSO only was transferred to the assay plate by a Pintool station (Kalypsys, San Diego, CA). The plates were incubated at 37C and 5% CO2 for 16 h. After 1 uL of LiveBLAzerTM B/G FRET substrate was added using a Bioraptr Flying Reagent Dispenser (FRD) workstation (Beckman Coulter, Indianapolis, IN, USA), the plates were incubated at room temperature for 2 h, and fluorescence intensity was measured by an Envision plate reader (PerkinElmer, Shelton, CT). For cell viability readout that measures cytotoxicity, 3 ul/well of CellTiter-Glo reagent was added into the assay plates using a FRD. After 30 min incubation at room temperature, the luminescence intensity in the plates was measured using a ViewLux (PerkinElmer) plate reader.
% is set by controls: 0 for no effect and ±100 for the full control effect.

Row | Structure (SMILES) | outcome | activity change, negative = cytotoxicity
1 | C=CC(C)(CCC=C(C)C)OC(=O)CC (stereo not given) | inactive | –
2 | [O-][n+]1cccc(CO)c1 | inactive | –
3 | CC(C#N)(CCC(=O)O)N=NC(C)(C#N)CCC(=O)O (stereo not given) | inactive | –
4 | CCOc1ccc2nc(S(N)(=O)=O)sc2c1 | inactive | –
5 | O=C(O)c1cc(C(=O)O)cc(C(=O)O)c1 | inactive | –
6 | CCC(C(=O)NC(=O)NC(C)=O)c1ccccc1 (stereo not given) | inactive | –
7 | CCCCN(CCC(=O)OCC)C(C)=O | inactive | –
8 | CCCCOCCOC(=O)COc1cc(Cl)c(Cl)cc1Cl | inactive | –
9 | NCCCC(N)(C(=O)O)C(F)F (stereo not given) | inactive | –
10 | c1coc(CNc2ncnc3nc[nH]c23)c1 | inactive | –
11 | CCCCCCCCCCOc1cc2c(=O)c(C(=O)OCC)c[nH]c2cc1OCC | – | -0.151% [at 5.95 µM]
12 | CNCCO | inactive | –
13 | CC1=C(C/C=C(\C)CCC[C@H](C)CCC[C@H](C)CCCC(C)C)C(=O)c2ccccc2C1=O | inactive | –
14 | COC(=O)C1=C(C)NC(C)=C(C(=O)OC(C)C)C1c1cccc2nonc12 (stereo not given) | inactive | –
15 | N[C@@H](CCC(=O)O)C(=O)O | inactive | –
16 | CC(C)c1ccc2ncccc2c1 | inactive | –
17 | COc1ccnc(CS(=O)c2nc3cc(OC(F)F)ccc3[nH]2)c1OC (stereo not given) | inactive | –
18 | CC(C)(C)OC(=O)c1cccc(N)c1 | inactive | –
19 | O=C1CCCCCCCCCCCCCCO1 | inactive | –
20 | Cc1cccc(C)c1NC(=O)CC12CCCN1CCC2 | inactive | –

Row | Structure (SMILES) | outcome | activity change, negative = cytotoxicity
21 | CC(=O)c1ccc2ccccc2c1 | inactive | –
22 | C=C(C)C(=O)OCCOCCOCCOCCOC(=O)C(=C)C | inactive | –
23 | CN(C)CCCCCCN(C)C | inactive | –
24 | NC(N)=NCCN1CCCCCCC1 | – | -13.4% [at 0.55 µM]
25 | C[N+](C)(C)CCCCCCCCCC[N+](C)(C)C | inactive | –
26 | CC1=CC(=O)[C@H]2C[C@@H]1C2(C)C | inactive | –
27 | [K+] | inactive | –
28 | CCCCc1ccc2c(n1)[C@@H](c1ccc(OC)cc1C[C@H](C)C(=O)O)[C@H](C(=O)O)[C@H]2c1ccc2c(c1)OCO2 | inactive | –
29 | O=CN(CCO)CCO | inactive | –
30 | CC12CCC(C(=O)C1=O)C2(C)C (stereo not given) | inactive | –
31 | C=C(C)C(=O)OCC1CCCO1 (stereo not given) | inactive | –
32 | CN1C(C)(C)CC(O)CC1(C)C | inactive | –
33 | CC(=O)C1CCCCC1=O (stereo not given) | inactive | –
34 | OCCc1ccccn1 | inactive | –
35 | CC1OC1C1CCC2(C)OC2C1 (stereo not given) | inactive | –
36 | c1ccc(Cc2ccccc2)cc1 | inactive | –
37 | C[N+]1(C)CCCC(OC(=O)C(O)(c2ccccc2)c2ccccc2)C1 (stereo not given) | inactive | –
38 | CNCC(O)c1ccc(O)c(O)c1 (stereo not given) | inactive | –
39 | CN1CC(=O)N/C1=N/C(=O)Nc1cccc(Cl)c1 | inactive | –
40 | CC(C)CC(C)(N)C#N (stereo not given) | inactive | –
